Data as given in PubChem BioAssay (NCI).
This is part of a sample that, as a whole, favours compounds with a hit. Of some 83,000 tested, about 20% had one in any assay.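 Single-concentration screen, 48 h exposure, 96-well plates. Endpoint: percent growth. Below 10 = active.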 Unmarked numbers belong to inactive results. Activity calls are given as the source filed them.

Columns and labels:
Test in all cases: NCI-60 one-dose screen, 48 h (100 = growth as untreated, 0 = no growth, -100 = all killed)
Conditions in all cases: 10 µM unless noted
SR leukemia = system: SR leukemia
RPMI-8226 leukemia = system: RPMI-8226 leukemia
OVCAR-8 ovarian = system: OVCAR-8 ovarian
OVCAR-4 ovarian = system: OVCAR-4 ovarian
SK-OV-3 ovarian = system: SK-OV-3 ovarian
IGROV1 ovarian = system: IGROV1 ovarian
OVCAR-3 ovarian = system: OVCAR-3 ovarian
HS 578T breast = system: HS 578T breast
NCI/ADR-RES ovarian = system: NCI/ADR-RES ovarian
OVCAR-5 ovarian = system: OVCAR-5 ovarian

Row | Compound | growth (SR leukemia) | growth (RPMI-8226 leukemia) | growth (OVCAR-8 ovarian) | growth (OVCAR-4 ovarian) | growth (SK-OV-3 ovarian) | growth (IGROV1 ovarian) | growth (OVCAR-3 ovarian) | growth (HS 578T breast) | growth (NCI/ADR-RES ovarian) | growth (OVCAR-5 ovarian)
1 | CCCCCOC(=O)c1ccc(NC(=O)CNCC(C)C)cc1 | 82.2% | 73.1% | 96.1% | 101% | 95.4% | 93.4% | 101% | 96.9% | 101% | –
2 | O=[N+]([O-])c1ccc2[nH]cc(-c3c4ccsc4cc4[nH]c5ccc([N+](=O)[O-])cc5c34)c2c1 | 10.2% | 9.85% (active) | 7.43% (active) | 35.1% | 15.1% | – | -21.3% (active) | 26.6% | -14.1% (active) | –
3 | CCCCC1COc2cccc3c(SCC(=O)N(C)c4cccc(Cl)c4)cc[n+]1c23 (centres undefined) | 100% | – | 118% | 129% | 108% | 112% | 121% | 109% | 111% | 109%
4 | Fc1ccc(Nc2nc(Nc3ccc(-c4nc5ccccc5[nH]4)cc3)c3cn[nH]c3n2)cc1 | -21.1% (active) | 1.66% (active) | 56.8% | 81.8% | 90.3% | 81.6% | 20.3% | 93.5% | 67.5% | –
5 | O=C(Nc1ccccn1)[C@H](O)[C@@H](O)C(=O)N1CCOCC1 | 120% | 106% | 96.7% | 123% | 105% | 105% | 107% | 104% | 104% | –
6 | Clc1ccc(-c2nnc(-c3ccco3)o2)cc1 | 89.7% | 93.8% | – | 95.4% | 102% | 93.8% | 107% | 107% | 104% | 82.4%
7 | O=C(CC1Sc2ccccc2NC1=O)NNc1ccc(F)cc1 (centres undefined) | 83.5% | 78.7% | – | 72% | 92.5% | – | 84.8% | 82.4% | 44.1% | 76.3%
8 | CCCCCOC(=O)c1cccc(NC(=O)CN(CC)CC)c1 | 78.3% | 96.7% | 103% | 119% | 94.9% | 107% | 113% | 111% | 105% | –
9 | C=C(C=O)[C@@H]1CC=C(C=O)CC1 | -6.52% (active) | -36.6% (active) | – | – | 0.713% (active) | -24.5% (active) | -19.7% (active) | 6.33% (active) | 3.97% (active) | -54.5% (active)
10 | CCOC(=O)c1sc2ccc(NCc3nc[nH]c3C)cc2c1NC(=O)c1cc(OC)c(OC)c(OC)c1 | 10.4% | 80.1% | – | – | 98.1% | 89.5% | 94% | 99.2% | 91.7% | 96.7%
11 | COc1cccc(-c2cnco2)c1OCc1c(C)c(COc2c(OC)cccc2-c2cnco2)c(C)c(COc2c(OC)cccc2-c2cnco2)c1C | 64.2% | 47.4% | 56.7% | 7.51% (active) | – | 80.2% | 63.1% | 30.8% | 81.2% | –
12 | O=C1CSC(c2ccccc2O)N1c1nnc(Cn2cnnc2)o1 (centres undefined) | 72.4% | 71.1% | – | 86.4% | 88.3% | 73.9% | 91.2% | 88.1% | 68.9% | 78.1%
13 | CCC(=O)OC1=C(C)SC2=NC(c3ccc(Cl)c(Cl)c3)=CC(c3cc(OC)c(OC)c(OC)c3)N21 (centres undefined) | 103% | 95.8% | – | 98.1% | 105% | 106% | 108% | 101% | 105% | 102%
14 | CC(c1ccc(-n2cccn2)cc1)c1cnc(N2CCc3ccc(C(N)=O)cc3C2)s1 (centres undefined) | 53.5% | 34.5% | 34.9% | 42% | 68.6% | 79.8% | 71.5% | 100% | 32.1% | –
15 | COc1ccc(-c2nc3ccccn3c2/C=C/C(=O)c2cc(OC)c(OC)c(OC)c2)cc1 | 18.8% | 29.8% | 30.6% | 56.5% | 62.8% | – | 51.2% | – | – | –
16 | O=C1Nc2ccccc2SC1c1ccccc1Cl (centres undefined) | 10.4% | 75% | – | 80.4% | 114% | 101% | 83% | 80.4% | 101% | 98.1%
17 | O=C(c1ccccc1)c1ccc(Cl)c([N+](=O)[O-])c1 | -3.1% (active) | 82.3% | 97.8% | 99.5% | 108% | 43.6% | 75.7% | 87.7% | 108% | –
18 | CC12CC(C#N)CCC1O2 (centres undefined) | 98.9% | 106% | 105% | – | 115% | 99.2% | 117% | 105% | 115% | –
19 | COc1ccc(O)c(-c2cc(-c3ccccc3)c(C#N)c(=O)[nH]2)c1 | 89% | 81.2% | 96.3% | 97.4% | 92.6% | 98.8% | 95.9% | 89.6% | 97.3% | –
20 | Cc1cn(C2CCCCC2)c(=O)[nH]c1=O | 111% | 114% | 106% | 90.8% | 112% | 126% | 110% | 121% | 109% | –
21 | OC(CBr)c1ccnc2ccccc12 (centres undefined) | 98.7% | – | 98.2% | 110% | 105% | 102% | 106% | 99.6% | 101% | 106%
22 | CC/C=C/[C@@H]1C=C[C@@H]2CCC[C@H]2[C@@H]1CC[C@H](O)[C@H](C)N | -40.1% (active) | -50.2% (active) | – | – | -15.9% (active) | 1.42% (active) | -64.8% (active) | -44.3% (active) | -33.4% (active) | -29% (active)
23 | CCCc1cc(=O)oc2c3c(c4c(c12)OC(C)(C)C=C4)O[C@@H](C)[C@H](C)C3=O | 65.4% | 56.1% | – | 67.8% | 92.3% | 74.8% | 86.6% | – | 0.517% (active) | -19.4% (active)
24 | COc1cc2c(cc1OC)-c1ccc3cc4c(cc3c1N(CCCN(C)C)C2)OCO4 | 15.3% | 17.1% | 27.5% | 52.4% | 55.3% | 21.7% | 48% | 45.5% | 65.4% | –
25 | CN(C)c1ccc2cc(-c3ccc(Cl)c(Cl)c3)c(N)nc2c1 | -29% (active) | – | 21% | 9.09% (active) | 60.4% | 42% | 31% | – | 15.9% | 55.4%
26 | COc1cc2oc(-c3cccc(C(=O)Nc4ccc(C)cc4)c3)cc(=O)c2c(OC)c1OC | 12.7% | – | 33.3% | 59.8% | – | 44.4% | 42.3% | 64.3% | 37.5% | 48.2%
27 | O=C1Nc2ccccc2/C1=N/N=C/c1c[nH]c2ccccc12 | 67% | – | 70.4% | 59.9% | – | 35.7% | 69.5% | 15% | 91% | 81.6%
28 | O=C1/C(=C/c2ccc([N+](=O)[O-])cc2)COc2ccc(O)c(O)c21 | -1.74% (active) | – | 14.2% | 6.56% (active) | 89.2% | -40% (active) | -88.2% (active) | – | 11.1% | -68.6% (active)
29 | CCN(CC)CCCNC(=O)c1ccc(N)cc1O | 98.3% | – | 103% | 118% | 105% | 91.8% | 107% | 98.4% | 96.1% | 98.9%
30 | N#C/C(=C\c1ccc(Br)cc1)n1nnc2ccccc21 | 11.7% | – | 17.3% | 6.76% (active) | – | 1.96% (active) | -31.8% (active) | 19.4% | -6.66% (active) | 7.66% (active)
